# From PubChem BioAssay AID651784 (National Center for Advancing Translational Sciences (NCATS), 2012)
# Results filed as inconclusive are left out. Active and inactive are the calls of the source. Calls come from the whole dose curve; as a rule, active = well fitted inhibition curve with a large enough effect; inconclusive = small, poorly fitted or top-dose-only effect; inactive = no such curve, though single readings can be large or run the other way.
# Assay: Acumen qHTS Assay for Inhibitors of the mTORC1 Signaling Pathway in MEF (Tsc2-/-, p53-/-) Cells: Hit Validation;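 note: phospho-rpS6 Ser235/236 immunofluorescence normalized to propidium iodide cell count; nearly all actives have a fitted effect of over 65% in size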;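 for activity change, negative = inhibition: cells exposed to compound for 24 hours; plate controls were DMSO for no effect and 7.5 nM rapamycin control for full effect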
# Details: Acumen imaging; activity change, negative = inhibition: at 37.3 µM (top of the series)
# Potency is the fitted concentration of half-maximal effect.
SMILES,"activity change, negative = inhibition [%]",Potency
CCOC(=O)C(Cc1c[nH]c2ccccc12)NC(=O)COc1ccc(Cl)cc1 (configuration not stated),-4.4,
COc1ccc(Cl)cc1S(=O)(=O)NCc1ccc2c(c1)CCN2C(=O)c1cccc(C)c1,-22.6,
COC(=O)CN1C(=O)C(C)(C)c2cc(S(=O)(=O)Nc3ccc(Br)cc3F)ccc21,,9.27 µM (active)
Cc1cc(C)cc(NC(=O)c2cnn(-c3ccc(C)c(C)c3)c2C2CCNCC2)c1,-31.5,
Cc1ccccc1CS(=O)(=O)c1ncc(Cl)c(C(=O)Nc2nnc(C(C)C)s2)n1,-92.9,
COC(=O)c1c(C)oc2ccc(N(C(=O)c3ccncc3)S(=O)(=O)c3ccc(OC)cc3)cc12,,1.85 µM (active)
CC1C(=O)N2CCCc3cc(S(=O)(=O)Nc4ccc(Br)cc4F)cc1c32 (configuration not stated),,4.65 µM (active)
COc1ccccc1NC(=O)c1sc(-c2ccc(Cl)cc2)cc1N,1.3,
COc1ccc(CCCc2nnc(SCC(=O)Nc3ccc(OC)cc3)o2)cc1,14,
Cc1nc2nncn2c(NCc2ccc(F)cc2)c1C,-42.2,
COc1ccc(CNC(=O)c2cc(-c3ccc(OC)c(OC)c3)nc3n[nH]c(-c4ccc(C)cc4)c23)cc1,-124,
CC1=Nc2cc(C(=O)NC3CCCC3)ccc2Sc2ccc(Br)cc21,-107,
Cc1cccc(-c2nc3c(cnn3-c3ccccc3)c(=O)n2-c2ccc(Br)cc2)c1,-37.3,
COc1cc(OC)cc(C(=O)NCCc2csc(-c3cccc(C)c3)n2)c1,-7.07,
Cc1ccc(NC(=O)CCS(=O)(=O)c2ccc3nc(C)sc3c2)cc1,-65.5,
Cc1nn(CC(=O)N2CCN(c3ccccc3F)CC2)c(=O)c2cccn12,2.89,
CCN1CCC(N(Cc2ccc(F)cc2)C(=O)Nc2ccc(C)c(F)c2)CC1,5.5,
COC(=O)c1ccccc1NC(=O)c1nc(S(=O)(=O)Cc2cccc(C)c2)ncc1Cl,,4.14 µM (active)
Cc1cccc(N2CCN(c3ncnc4c3nc3n4CCCCC3)CC2C)c1 (configuration not stated),,3.29 µM (active)

SMILES,"activity change, negative = inhibition [%]",Potency
CCN(CC)CCn1c(=N)n(CC(O)COc2ccccc2C)c2ccccc21 (configuration not stated),,4.65 µM (active)
Cc1ccc(-c2nnc(Nc3ccc(O)cc3)c3ccccc23)cc1S(=O)(=O)N1CCCCC1,-11.6,
CCC1=Nc2cc(C(=O)NC3CCC(C)CC3)ccc2Sc2ccc(C)cc21 (configuration not stated),,1.47 µM (active)
CCOC(=O)c1[nH]c2ccccc2c1NC(=O)c1ccccc1OCC,,2.93 µM (active)
Brc1ccc(Nc2c3c(nc4nncn24)CCC3)cc1,7.81,
O=C(Nc1ccc2oc(-c3ccc4ccccc4c3)nc2c1)c1cc(Br)ccc1Cl,,9.27 µM (active)
Cc1c(C(=O)OC2CCC(C)CC2)[nH]c2c1C(=O)CC(c1ccccc1Cl)C2 (configuration not stated),-43.7,
O=C(CN1C(=O)C(c2ccc(F)cc2)=NC12CCCCCC2)Nc1ccccc1Cl,12.4,
CCCN(CCC)CCCNC(=O)C1CCN(c2nc3ccc(CC)cc3s2)CC1,,11.7 µM (active)
Cc1ccc(NC(=O)COc2ccc(-c3nn(C)c(=O)c4ccccc34)cc2)c(C)c1,-44.6,
CCOC(=O)c1c(NC(=O)c2ccc(S(=O)(=O)N(CCOC)CCOC)cc2)sc2c1CC(C)(C)NC2(C)C,,8.26 µM (active)
CC1C(=O)Nc2ccc(S(=O)(=O)Nc3ccccc3Br)cc2NC1=O (configuration not stated),8.5,
CC1CCCN(CCCNC(=O)c2ccc3c(c2)N(Cc2ccc(Cl)cc2)C(=O)c2ccccc2S3(=O)=O)C1 (configuration not stated),,13.1 µM (active)
CCOC(=O)c1c(NC(=O)c2cc(CC)on2)sc(C(C)=O)c1C,12,
COc1ccc(OCc2nc3c4c(-c5ccccc5)c(-c5ccccc5)oc4ncn3n2)cc1,3.1,
COc1ccc(OCC(=O)NCc2ccc3c(c2)CCN3C(=O)c2cccc(C)c2)cc1,-87.8,
O=S(=O)(NCC(c1ccco1)N1CCN(c2ccc(F)cc2)CC1)c1ccccc1 (configuration not stated),12.9,
CC(C)CCNC(=O)c1cccc(Nc2nc3ccccc3n3nnnc23)c1,-88.5,
